# This is a sample that favours compounds with a hit; in the whole collection about 8% have one here.
# MCF10A rerep – inducers of DNA re-replication in MCF 10A breast cells; MCF 10A DNA re-replication, Hoechst nuclear intensity, 48 h; 350,000 compounds, 2.9% hits; Potency, µM (top dose mostly 46.1 µM), for inactives: at the top dose activity, positive = re-replication, actives largely listed as activators; further: % of control where 0% means no effect; nearly all actives have a fitted effect of over 50% in size
# HT1080 IDH1KD tx – toxicity to HT-1080 IDH1 knockdown cells (counter line); HT-1080 IDH1 knockdown viability, ATP luminescence, 48 h; Potency, µM (doses to about 46.1 µM), for the others: at the highest dose activity, negative = toxicity, usual class: cytotoxic; 360,000 compounds, 2% hits; AID 686971;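 further: 0% = DMSO wells and -100% = cell-free medium wells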
#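 After a 2 h attachment period, IDH1KD HT-1080 cells took pin-transferred compound for 48 h at 37 °C; ATP-based luminescence after 10 min room-temperature reagent incubation reported viability.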
# HT1080-NT tox – kills 2HG-producing HT-1080-NT fibrosarcoma cells | Potency, µM (highest dose often 46.1 µM), for the others: at the top dose activity, negative = less viability, usual class: cytotoxic | HT-1080-NT fibrosarcoma viability, CellTiter-Glo ATP luminescence, 48 h | 360,000 compounds, 1.6% hits | AID 686970;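 further: NT is the 2HG producing partner of a matched IDH1 knockdown line; 0% = DMSO-treated cells and -100% = media-only wells without cells; nearly all actives have a fitted effect of over 55% in size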
#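 Viability by CellTiter-Glo luminescence after 48 h compound exposure at 37C of HT-1080-NT cells (750/well, RPMI, 5% FBS). % activity scaled between DMSO wells and medium-only wells, then curve-fitted and categorized by curve class.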
# KB-V1 MDR tox – KB-V1 MDR subline cytotoxicity; KB-V1 MDR cells viability, CellTiter-Glo, 72 h; AID 1347076; Potency, µM (highest dose often 46.1 µM), actives largely listed as cytotoxic; 400,000 compounds, 3.4% hits; further: on the % scale 0 is the no-effect control and ±100 the full control effect; nearly all actives have a fitted effect of over 60% in size
#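 Readout: CellTiter-Glo luminescence, 10 min after addition. Cells: KB-V1 MDR subline, 72 h at 37 degrees C with compound. Analysis: corrected, normalized data fitted to concentration-effect curves.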
# KB-3-1 cytotox – KB-3-1 parental cell cytotoxicity | KB-3-1 viability, CellTiter-Glo ATP luminescence, 72 h | Potency, µM (doses to about 46.1 µM), most hits filed as cytotoxic | 400,000 compounds, 1.4% hits | AID 1347075; further: on the % scale 0 is the no-effect control and ±100 the full control effect; nearly all actives have a fitted effect of over 60% in size
#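 72 h, 37 °C compound treatment of KB-3-1 parental cells; CellTiter-Glo added, 10 min, luminescence read. Data corrected against DMSO-only plates and normalized before curve fitting.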
# SW480 rereplic – induces DNA re-replication in SW480 colon adenocarcinoma cells; SW480 DNA re-replication, Hoechst DNA content imaging, 48 h; Potency, µM (doses to about 46.1 µM), without a hit: at the highest dose re-replication activation, usual class: activators; 340,000 compounds, 1.8% hits; AID 624297; further: % of control where 0% means no effect; nearly all actives have a fitted effect of over 55% in size
#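 Hoechst fluorescence of nuclei (405 nm excitation, 500-530 nm emission) measured by plate-scanning imager after 48 hr compound exposure at 37 C; re-replication scored as increased number of nuclei with elevated intensity.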
# Numbers without * were called inactive; i = inactive; ? = inconclusive; nt = no result shown; ! = not confirmed by another sample; [ ] = dose if it differs, or a comment. The call rests on the fitted dose curve; in most records, active means well fitted curve in the direction sought with a large enough effect; inconclusive means small, poorly fitted or top-dose-only effect, or another doubt; inactive means no such curve, though single readings can be large; an effect the other way counts as inactive or inconclusive. Potency means the concentration at half of the fitted maximal effect.
SMILES,MCF10A rerep,HT1080 IDH1KD tx,HT1080-NT tox,KB-V1 MDR tox,KB-3-1 cytotox,SW480 rereplic
CC(Oc1ccccc1)C(=O)N1CCc2ccccc2C1 (centres undefined),9%,9%,?,i,i,-64%
O=C(Nc1cccc(C(F)(F)F)c1)c1ccc2sc([C@@H]3O[C@H](CO)[C@H](O)[C@H](O)[C@H]3O)nc2c1,nt,6%,2%,i,i,nt
NNC(=O)c1sc2cc(C(F)(F)F)cnc2c1-c1cccs1,1%,-20%,-1%,i,i,?
Fc1cccc(-c2nnn3c2nc(Cl)c2ccccc23)c1,2.6µM*,?,-11%,i,i,5.8µM*
CCN1C(=O)/C(=C\c2nc3ccccc3c(=O)n2CC)c2ccccc21,1%,-25%,-16%,i,i,8%
COc1cc2c(cc1OC)C(c1ccco1)CC(=O)N2 (centres undefined),-1%,-3%,0%,i,i,-22%
Cn1c(N2CCOCC2)c(/C=N/OC(=O)c2ccc(F)cc2)c2ccccc21,27%,3.2µM*,2.8µM*,?,4.1µM*,?
CCCNC(=O)C1CCN(S(=O)(=O)c2ccc(Br)cc2)CC1,2%,-28%,-9%,16µM*,i,-1%
Cc1ccc(-n2c(-c3cccc(C)c3)n[nH]c2=S)cc1,21µM*,10µM*,?,i,i,?
CC(=O)c1cccc(NC(=S)NC(=O)c2ccccc2Br)c1,9%,6%,-5%,21µM*,i,-3%
CCCCOc1ccc(C(N)=O)cc1,nt,13%,1%,nt,nt,nt
CCOc1ccccc1NC(=S)N(CCC(C)C)C1CCN(C(C)=O)CC1,18%,12%,-4%,i,i,-6%
COc1ccc(Nc2nc(-c3c(C)nc4ncccn34)cs2)cc1,86%,0.0073µM*,0.013µM*,i,i,?
O=S(Cc1ccc(Cl)cc1)c1ncc(CO)n1Cc1ccccc1 (centres undefined),-1%,0%,-4%,i,16µM*,?
COc1ccc(Cl)cc1NC(=O)CCN1C(=O)NC(C)(C)C1=O,-7%,9%,18%,i,i,-19%
c1ccc2c(c1)Sc1ccccc1N2CCN1CCCC1,7%,nt,nt,nt,nt,3%
Cc1cccc(C)c1OCc1cc(C(=O)N2CCCC2c2nonc2C)no1 (centres undefined),8.2µM*,4%,2%,i,i,?
COc1ccccc1NS(=O)(=O)c1ccc(N/N=C(\C)C(C)C)c([N+](=O)[O-])c1,-1%,-8%,-4%,12µM*,?,3%
COc1ccc(-c2nnc3c4ccccc4c(C)nn23)cc1,7%,?,?,3.7µM*,i,-11%
NC(=O)N/N=C\c1cc(Br)ccc1O,1%,0%,-4%,?,i,7%
COCCCN=C1NN=C(c2cc(C)n(Cc3ccccc3Cl)c2C)CS1,?,7.3µM*,4.6µM*,1.5µM*,1.3µM*,0.65µM*
COc1cc(NS(C)(=O)=O)ccc1Nc1c2ccccc2nc2ccccc12,?,16µM*,12µM*,18µM*,?,0.15µM*
CCc1cccc(NC(=O)COC(=O)CSc2ccc(C)cc2)c1,nt,-5%,-1%,i,i,nt
CNc1nc(Cl)nc2ncn(C)c12,1%,-2%,0%,i,i,0%
COc1ccc(C2CC(c3ccc4ccccc4c3)=NN2C(=O)CN2CCC(C(N)=O)CC2)cc1 (centres undefined),14%,?,?,i,?,-2%
SMILES,MCF10A rerep,HT1080 IDH1KD tx,HT1080-NT tox,KB-V1 MDR tox,KB-3-1 cytotox,SW480 rereplic
O=C1C(Cl)=C(N2CCCCCC2)C(=O)N1c1ccc(Cl)cc1,-4%,-3%,2%,i,i,-7%
N#CC1=C(N)NC(SCC(=O)O)=C(C#N)C12CCCC2,-2%,18%,10%,?,i,-4%
COc1ccc(-c2n[nH]c(C)c2-c2cnn(-c3ccccc3)c2)c(O)c1C,?,?,-22%,?,?,15µM*
COc1ccc(-c2ncc3ccccn23)cc1,-2%,12%,14%,i,i,-2%
COc1ccc(/C(C)=N/NC(=O)c2nnn(-c3nonc3N)c2CN(C)c2ccccc2)cc1,4%,-7%,-4%,i,i,-9%
O=C1NC[C@@H](CCCCN2C[C@H](Cc3ccccc3)N(CC3CCCCC3)C(=O)C2=O)N(Cc2ccccc2)C1=O,nt,-2%,1%,?,i,nt
Cc1ccc(NS(=O)(=O)c2ccc3nc(-c4ccccc4)[nH]c3c2)cc1Cl,nt,nt,nt,i,?,nt
CCN1CCN(CCCNC(=O)c2ccc3c(c2)N(Cc2ccc(C)cc2)CCS3)CC1,15%,?,?,i,?,15µM*
O=Cc1cccnc1SCc1ccccc1,20%,?,?,15µM*,?,2.6µM*
CC(NC(=O)Cc1ccccc1F)c1ccc(F)cc1 (centres undefined),-2%,0%,8%,i,i,1%
Cc1ccc(NC(=O)Cn2c(/C=C/c3ccccc3)nc3ccccc32)cc1C,16µM*,?,?,?,i,?
O=C(c1ccc(Cn2c(=S)[nH]c3ccc(N4CCOCC4)cc3c2=O)cc1)N1CCN(c2ccc(F)cc2)CC1,4.6µM*,-13%,-3%,?,i,12%
Cc1ccc(C(O)(C(=O)NNS(=O)(=O)c2ccc(C)cc2)c2ccc(C)cc2)cc1,30%,1%,-3%,?,i,19%
O=C1Nc2ccc(Br)cc2C12NNc1ccccc1O2 (centres undefined),23µM*,?,-27%,i,?,3%
COC(=O)c1[nH]c2ccc(C)cc2c1NC(=O)C(C)N1CCN(C2CCCCC2)CC1 (centres undefined),-3%,-5%,?,i,i,-4%
COc1ccc(CCCC(=O)N/N=C/c2ccccc2OC)cc1,-10%,11%,0%,i,i,-3%
CC(=O)NNS(=O)(=O)c1ccccc1[N+](=O)[O-],-5%,18%,19%,i,i,0%
CCOC(=O)c1cnc(-n2nc(C)cc2C)nc1NC(C)c1ccccc1 (centres undefined),13%,1%,2%,1µM*,?,-2%
CC(=O)n1cc(N(C(=O)CCl)c2ccc(C)cc2)c2ccccc21,15µM*,2.9µM*,2.3µM*,?,18µM*,?
